{"source": "paper PMC7862700", "about": "“An all-to-all approach to the identification of sequence-specific readers for epigenetic DNA modifications on cytosine”", "test_in_all_cases": "DAPPL (digital affinity profiling via proximity ligation, sequencing); 10 mM Tris-HCl pH 7.5, 50 mM NaCl, 1 mM DTT, 4% glycerol, room temperature, 30 min; GST-TFs on glutathione beads, 16-mer random dsDNA library, 0.1% formaldehyde crosslink after washing; high values mean tight binding", "details_in_all_cases": "protein: recombinant; tags: N-terminal GST; dsDNA, one strand shown", "key": {"[1]": {"target": "T1, FLI1 (Homo sapiens, UniProt Q01543 1-452)", "T1 sequence": "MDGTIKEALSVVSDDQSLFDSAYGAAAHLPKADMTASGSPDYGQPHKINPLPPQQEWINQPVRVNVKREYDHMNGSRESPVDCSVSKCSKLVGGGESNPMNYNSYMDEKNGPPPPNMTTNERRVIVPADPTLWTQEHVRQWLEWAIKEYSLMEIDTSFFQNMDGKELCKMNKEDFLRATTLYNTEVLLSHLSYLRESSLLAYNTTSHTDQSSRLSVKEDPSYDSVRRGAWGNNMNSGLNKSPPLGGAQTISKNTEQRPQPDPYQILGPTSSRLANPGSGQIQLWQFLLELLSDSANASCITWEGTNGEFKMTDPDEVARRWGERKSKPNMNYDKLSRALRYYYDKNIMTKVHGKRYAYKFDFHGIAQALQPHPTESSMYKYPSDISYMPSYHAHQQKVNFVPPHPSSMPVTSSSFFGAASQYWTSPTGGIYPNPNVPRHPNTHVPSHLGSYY", "how_it_was_run": "(§1)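 Binding signal is given per hexamer as its read frequency for a factor divided by its frequency in the tag-only sample. GST-fused human transcription factors were expressed in yeast, captured on glutathione beads, barcoded with DNA and pooled with that sample, then incubated with 200 nmole of a 16-mer random double-stranded DNA library in Tris/NaCl/DTT/glycerol buffer for 30 min at room temperature. The pools were then washed, crosslinked, proximity-ligated, amplified by PCR and sequenced on an Illumina NextSeq500.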"}, "[2]": {"target": "T2, ELK1 (Homo sapiens, UniProt P19419 1-428)", "T2 sequence": "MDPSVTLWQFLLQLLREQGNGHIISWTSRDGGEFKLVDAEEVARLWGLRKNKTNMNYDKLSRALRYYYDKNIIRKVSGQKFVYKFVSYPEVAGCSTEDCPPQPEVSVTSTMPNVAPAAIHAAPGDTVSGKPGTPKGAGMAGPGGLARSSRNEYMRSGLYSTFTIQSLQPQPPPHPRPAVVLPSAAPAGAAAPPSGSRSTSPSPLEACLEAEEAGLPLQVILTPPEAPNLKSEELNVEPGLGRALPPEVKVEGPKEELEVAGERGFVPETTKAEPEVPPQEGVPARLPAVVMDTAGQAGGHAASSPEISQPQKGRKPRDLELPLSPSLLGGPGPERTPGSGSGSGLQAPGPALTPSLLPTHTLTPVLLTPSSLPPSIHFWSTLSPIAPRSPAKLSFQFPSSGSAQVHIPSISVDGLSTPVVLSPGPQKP", "how_it_was_run": "as §1"}, "[3]": {"target": "T3, GABPA (Homo sapiens, UniProt Q06546 1-454)", "T3 sequence": "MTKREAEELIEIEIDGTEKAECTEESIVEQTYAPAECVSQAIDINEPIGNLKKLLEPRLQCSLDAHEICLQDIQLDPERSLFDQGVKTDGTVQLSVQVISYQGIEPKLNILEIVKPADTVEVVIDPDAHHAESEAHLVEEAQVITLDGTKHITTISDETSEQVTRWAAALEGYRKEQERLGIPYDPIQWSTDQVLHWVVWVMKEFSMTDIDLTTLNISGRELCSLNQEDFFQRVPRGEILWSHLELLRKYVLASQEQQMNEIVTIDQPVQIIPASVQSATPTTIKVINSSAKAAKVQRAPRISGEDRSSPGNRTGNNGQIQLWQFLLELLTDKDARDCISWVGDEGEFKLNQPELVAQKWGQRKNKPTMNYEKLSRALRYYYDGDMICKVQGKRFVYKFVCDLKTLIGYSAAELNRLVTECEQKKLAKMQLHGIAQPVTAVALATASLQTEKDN", "how_it_was_run": "as §1"}, "[4]": {"target": "T4, ERG (Homo sapiens, UniProt P11308 1-479)", "T4 sequence": "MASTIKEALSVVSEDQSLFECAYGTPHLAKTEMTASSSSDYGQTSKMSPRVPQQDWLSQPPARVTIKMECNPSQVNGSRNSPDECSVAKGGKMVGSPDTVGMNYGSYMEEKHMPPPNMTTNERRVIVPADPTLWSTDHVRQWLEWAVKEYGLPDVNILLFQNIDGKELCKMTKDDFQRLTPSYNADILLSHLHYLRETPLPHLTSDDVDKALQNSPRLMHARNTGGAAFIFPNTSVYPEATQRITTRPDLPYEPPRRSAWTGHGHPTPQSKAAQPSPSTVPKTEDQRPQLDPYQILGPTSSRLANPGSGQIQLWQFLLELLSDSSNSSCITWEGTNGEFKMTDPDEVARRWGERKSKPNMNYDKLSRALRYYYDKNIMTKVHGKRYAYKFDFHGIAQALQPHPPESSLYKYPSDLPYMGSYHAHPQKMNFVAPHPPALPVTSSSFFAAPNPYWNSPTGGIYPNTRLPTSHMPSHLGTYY", "how_it_was_run": "as §1"}, "[5]": {"target": "ELF1 (Homo sapiens, UniProt P32519 1-619)", "sequence (P32519 whole entry)": "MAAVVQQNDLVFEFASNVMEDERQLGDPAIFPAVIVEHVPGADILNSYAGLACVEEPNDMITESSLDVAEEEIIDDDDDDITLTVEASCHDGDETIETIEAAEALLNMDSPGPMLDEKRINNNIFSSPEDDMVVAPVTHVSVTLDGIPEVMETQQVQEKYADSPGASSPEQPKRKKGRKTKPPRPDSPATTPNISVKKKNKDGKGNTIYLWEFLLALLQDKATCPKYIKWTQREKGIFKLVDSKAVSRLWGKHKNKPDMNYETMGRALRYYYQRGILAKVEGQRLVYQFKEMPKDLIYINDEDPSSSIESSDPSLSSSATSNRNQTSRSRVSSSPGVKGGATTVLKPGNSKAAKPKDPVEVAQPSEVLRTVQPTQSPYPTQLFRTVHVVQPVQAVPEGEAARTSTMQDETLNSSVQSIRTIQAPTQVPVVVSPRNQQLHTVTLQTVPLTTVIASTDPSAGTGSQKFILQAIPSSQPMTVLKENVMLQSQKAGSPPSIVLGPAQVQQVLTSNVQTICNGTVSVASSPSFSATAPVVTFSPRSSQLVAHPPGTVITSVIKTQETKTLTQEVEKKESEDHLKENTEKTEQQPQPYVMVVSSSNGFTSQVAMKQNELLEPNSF", "how_it_was_run": "as §1"}, "[6]": {"target": "T5, EHF (Homo sapiens, UniProt Q9NZC4 1-300)", "T5 sequence": "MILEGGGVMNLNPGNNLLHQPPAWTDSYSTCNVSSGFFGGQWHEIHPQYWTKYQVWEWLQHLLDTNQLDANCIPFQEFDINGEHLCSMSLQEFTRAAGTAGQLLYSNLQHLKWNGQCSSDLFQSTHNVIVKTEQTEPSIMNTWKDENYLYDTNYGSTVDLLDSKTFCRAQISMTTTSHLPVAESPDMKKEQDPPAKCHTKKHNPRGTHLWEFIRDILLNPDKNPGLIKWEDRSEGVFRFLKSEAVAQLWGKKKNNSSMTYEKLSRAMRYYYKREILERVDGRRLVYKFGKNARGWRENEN", "how_it_was_run": "as §1"}, "[7]": {"target": "SPI1 (Homo sapiens, UniProt P17947 1-270)", "how_it_was_run": "as §1"}, "[8]": {"target": "SPIB (Homo sapiens, UniProt Q01892 1-262)", "sequence (Q01892 whole entry)": "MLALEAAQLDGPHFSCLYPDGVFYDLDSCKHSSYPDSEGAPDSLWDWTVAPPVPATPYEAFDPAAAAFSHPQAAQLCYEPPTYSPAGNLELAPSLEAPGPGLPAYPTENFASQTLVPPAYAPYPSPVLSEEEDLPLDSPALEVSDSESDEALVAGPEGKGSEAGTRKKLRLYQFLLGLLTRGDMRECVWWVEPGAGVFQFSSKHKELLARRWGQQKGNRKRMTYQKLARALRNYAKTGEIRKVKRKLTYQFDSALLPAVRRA", "how_it_was_run": "as §1"}, "[9]": {"target": "T6, ELK3 (Homo sapiens, UniProt P41970 1-407)", "T6 sequence": "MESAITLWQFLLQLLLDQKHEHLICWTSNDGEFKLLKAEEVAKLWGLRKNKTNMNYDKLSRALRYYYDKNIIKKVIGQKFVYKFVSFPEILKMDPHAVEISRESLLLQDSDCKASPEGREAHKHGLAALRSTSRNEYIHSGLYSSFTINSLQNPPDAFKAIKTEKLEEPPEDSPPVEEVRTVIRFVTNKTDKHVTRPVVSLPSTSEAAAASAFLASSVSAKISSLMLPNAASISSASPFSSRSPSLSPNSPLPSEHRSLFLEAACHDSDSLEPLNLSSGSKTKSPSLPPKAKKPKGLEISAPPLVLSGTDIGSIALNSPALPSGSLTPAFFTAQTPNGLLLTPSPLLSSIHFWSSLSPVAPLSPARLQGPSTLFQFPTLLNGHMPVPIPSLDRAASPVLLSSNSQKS", "how_it_was_run": "as §1"}}}
{"sequence": "TAATAT", "values": [{"measurement": "binding signal", "setting": "[1]", "result": "1.36 fold enrichment (6-mer frequency, TF over GST control)"}, {"measurement": "binding signal", "setting": "[2]", "result": "1.25 fold enrichment (6-mer frequency, TF over GST control)"}, {"measurement": "binding signal", "setting": "[3]", "result": "1.3 fold enrichment (6-mer frequency, TF over GST control)"}, {"measurement": "binding signal", "setting": "[4]", "result": "1.25 fold enrichment (6-mer frequency, TF over GST control)"}, {"measurement": "binding signal", "setting": "[5]", "result": "1.27 fold enrichment (6-mer frequency, TF over GST control)"}, {"measurement": "binding signal", "setting": "[6]", "result": "1.3 fold enrichment (6-mer frequency, TF over GST control)"}, {"measurement": "binding signal", "setting": "[7]", "result": "1.23 fold enrichment (6-mer frequency, TF over GST control)"}, {"measurement": "binding signal", "setting": "[8]", "result": "1.21 fold enrichment (6-mer frequency, TF over GST control)"}, {"measurement": "binding signal", "setting": "[9]", "result": "1.33 fold enrichment (6-mer frequency, TF over GST control)"}]}
